Where “and” joins values, the source holds several entries; their conditions need not be identical. Equal values may be shown once. Calls of active or inactive are those of the source. Unless noted, the rule behind the calls is not given here.
Tests used:
[1] = liver-stage malaria parasite growth inhibition, primary screen, cell-based, HepG2, luciferase luminescence, HepG2 viability (AID 624349; in the data active = parasite load remaining mostly below about 12%, no sharp cut-off; inactive = mostly above about 10%;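 note: 100% = mean of DMSO negative control wells on the same plate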); settings: P. berghei liver stage in HepG2, luciferase luminescence, concentration not given here; parasite load remaining: stronger effect = lower value; viability: measured here: HepG2 viability without parasites
[2] = Cy5 fluorescence interference with SSB-bound oligo, artefact control for HCV NS3 helicase inhibitor project, biochemical, NIH Clinical Collection, E. coli SSB (AID 743268)
[3] = system: Hepatitis C virus NS3 helicase; assay: HCV NS3 helicase inhibitors, primary screen, biochemical, fluorescence polarization, NIH Clinical Collection (AID 743270); settings: NS3 helicase binding to Cy5-dT15 DNA, stronger effect = higher value, concentration not given here
[4] = biological target: Single-stranded DNA-binding protein (Escherichia coli (strain K12)) (UniProt P0AGE0); assay: E. coli SSB displacement from DNA, counter-screen for HCV NS3 helicase inhibitor project, biochemical, fluorescence polarization, NIH Clinical Collection (AID 743271; in the data active = inhibition above about 28%); settings: stronger effect = higher value, concentration not given here
[5] = fluorescence interference in NS3h assay format, artefact control for HCV NS3 helicase inhibitor project, biochemical, NIH Clinical Collection (AID 743272); settings: fluorescence interference counterscreen, stronger effect = lower value;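 note: HCV NS3 helicase with a Cy5 labelled single stranded DNA probe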
[6] = system: Neuropilin-2 / VEGF-C interaction (human); assay: inhibitors of NRP2–VEGF-C binding, biochemical, microplate binding format, z-score (AID 743281); settings: microplate NRP2/VEGF-C binding assay; stronger effect = lower value
[7] = stimulators of nuclear beta-catenin in C2C12, primary screen, imaging, WNT3A-conditioned medium, mouse C2C12, NPC library (AID 1117326; in the data active = nuclear beta-catenin stimulation mostly above about 4.2%, no sharp cut-off; inactive = mostly below about 10%); settings: stronger effect = higher value
[8] = system: Hepatitis C virus NS3 helicase; assay: HCV NS3 helicase inhibitors, primary screen, biochemical, fluorescence polarization, LOPAC1280 library (AID 687035; in the data active = inhibition above about 37%); settings: Purified HCV NS3 helicase, Cy5-dT15 ssDNA binding fluorescence polarization; stronger effect = higher value; concentration not given here
[9] = Cy5 fluorescence quenching or enhancement artefacts, artefact control for HCV NS3 helicase inhibitor project, biochemical, LOPAC1280 (AID 687037); settings: Cy5-DNA-NS3h complex fluorescence interference counterscreen

SMILES	parasite load remaining [1]	viability [1]	fluorescence ratio [2]	inhibition [3]	inhibition [4]	fluorescence ratio [5]	z-score [6]	nuclear beta-catenin stimulation ([7]; at 10 µM)	nuclear beta-catenin stimulation ([7]; stimulation, at 2 µM) [%]	inhibition [8]	fluorescence ratio (interference) [9]	outcome [6]
CC(c1cc2ccccc2s1)N(O)C(N)=O (stereo not drawn)	58.4% (inactive) and 101% (inactive) and 41.5% (inactive)	101% and 79.1% and 102%	1.02 (inactive)	2.77% (inactive)	-0.87% (inactive)	1.01 (inactive)	-0.124 (inactive)	0.1% (inactive)	0.8			
NS(=O)(=O)Cc1noc2ccccc12	75.4% (inactive) and 46.4% (inactive)	89.2% and 110%	1 (inactive)	-6.82% (inactive)	-4.29% (inactive)	1 (inactive)		0.1% (inactive)	0.4			
O=C1Nc2ccc(Cl)cc2[C@@](C#CC2CC2)(C(F)(F)F)O1	46.6% (inactive) and 8.97% (inactive)	69% and 64.5%	0.99 (inactive)	5.15% (inactive)	6.06% (inactive)	0.99 (inactive)	0.939 (inactive)	-0.8% (inactive)	3.6			
COc1ccc(CN2CCN(C(c3ccc(F)cc3)c3ccc(F)cc3)CC2)c(OC)c1OC	0.425% (inactive) and 2.35% (inactive)	59.6% and 66%	1 (inactive)	1.19% (inactive)	7.6% (inactive)	0.91 (inactive)	0.136 (inactive)	8.4% (inactive)	5.6			
C[C@@H]1C[C@H]2[C@@H]3CCC4=CC(=O)C=C[C@]4(C)[C@@]3(F)[C@@H](O)C[C@]2(C)[C@H]1C(=O)CO	74.3% (inactive)	70.8%	0.96 (inactive)	-1.97% (inactive)	-1.97% (inactive)	0.92 (inactive)		-1.6% (inactive)	0.6			
CCN1CCC[C@H]1CNC(=O)c1c(O)c(Cl)cc(Cl)c1OC	132% (inactive) and 60.7% (inactive)	135% and 99%	0.94 (inactive)	1.19% (inactive)	7.6% (inactive)	0.77 (active)	-0.335 (inactive)	0.6% (inactive)	3.4	-2% (inactive)	1 (inactive)	
Nc1nc(F)nc2c1ncn2[C@@H]1O[C@H](CO)[C@@H](O)[C@@H]1O	18.4% (inactive)	114%	1.01 (inactive)	1.36% (inactive)	-2.76% (inactive)	1.02 (inactive)		0.3% (inactive)	2.3			
C[C@H]1COc2c(C3(N)CC3)c(F)cc3c(=O)c(C(=O)O)cn1c23	143% (inactive) and 21.7% (inactive)	89.8% and 67.5%	1.05 (inactive)	5.15% (inactive)	-0.1% (inactive)	1.02 (inactive)	0.653 (inactive)	1.2% (inactive)	0.2			
CC(Oc1c(Cl)cccc1Cl)C1=NCCN1 (stereo not drawn)	53.2% (inactive) and 28% (inactive)	69% and 138%	0.98 (inactive)	-8.08% (inactive)	-3.54% (inactive)	0.95 (inactive)	0.439 (inactive)	-2.3% (inactive)	0.3			
CCCc1nc(C)c2c(=O)[nH]c(-c3cc(S(=O)(=O)N4CCN(CC)CC4)ccc3OCC)nn12	37.6% (inactive) and 31.5% (inactive) and 37.1% (inactive)	202% and 68.7% and 126%	0.94 (inactive)	-13.3% (inactive)	-1.97% (inactive)	0.93 (inactive)		0.1% (inactive)	-1			inactive
CC(=O)Oc1ccccc1C(=O)Nc1ncc([N+](=O)[O-])s1	0.07% (inactive)	55.1%	1 (inactive)	2.77% (inactive)	4.52% (inactive)	1 (inactive)	-0.0903 (inactive)	13.9% (inactive)	2			
CCOc1cc(CC(=O)N[C@@H](CC(C)C)c2ccccc2N2CCCCC2)ccc1C(=O)O	85.6% (inactive) and 16.6% (inactive) and 98.7% (inactive)	77.8% and 183% and 76.2%	1.02 (inactive)	5.94% (inactive)	2.21% (inactive)	1.02 (inactive)	-0.286 (inactive)	-1.5% (inactive)	0.2			
CNCCCCOc1ccccc1Cc1ccccc1	22.1% (inactive)	54.6%	1 (inactive)	-4.36% (inactive)	-0.87% (inactive)	0.96 (inactive)	-0.524 (inactive)	1.7% (inactive)	1.6			
C#C[C@]1(O)CC[C@H]2[C@@H]3[C@H](C)CC4=C(CCC(=O)C4)[C@H]3CC[C@@]21C	43.6% (inactive) and 8.38% (inactive)	76.2% and 73.5%	0.99 (inactive)	0.66% (inactive)	1.18% (inactive)	0.99 (inactive)		7.4% (inactive)	0.8			
COc1cc(C(=O)NS(=O)(=O)c2ccccc2C)ccc1Cc1cn(C)c2ccc(NC(=O)OC3CCCC3)cc12	103% (inactive) and 39.6% (inactive)	73.8% and 104%	0.99 (inactive)	16.2% (active)	25.3% (inactive)	1.03 (inactive)	-5.32 (active)	0.1% (inactive)	0.4			
CC(C)(C)NC(=O)[C@H]1CC[C@H]2[C@@H]3CC[C@H]4NC(=O)C=C[C@]4(C)[C@H]3CC[C@]12C	85.8% (inactive) and 62.9% (inactive) and 31.1% (inactive)	103% and 63% and 78%	1.05 (inactive)	0.4% (inactive)	-2.41% (inactive)	1.02 (inactive)		5.2% (inactive)	2			
O=c1[nH]cnc2c1ncn2[C@H]1CC[C@@H](CO)O1	41.8% (inactive) and 84.4% (inactive) and 65.2% (inactive)	46.9% and 69.4% and 110%	1.06 (inactive)	1.19% (inactive)	0.67% (inactive)	1.01 (inactive)		-2.1% (inactive)	-0.4			inactive
Oc1c(Cl)cc(Cl)c(Cl)c1Cc1c(O)c(Cl)cc(Cl)c1Cl	-3.37% (inactive) and -0.17% (inactive) and -0.05% (inactive)	54.9% and 42.6% and 53.4%	1.01 (inactive)	15.9% (inactive)	20.1% (inactive)	0.92 (inactive)		15% (inactive)	8.3			
CC(C)c1nc(CN(C)C(=O)N[C@H](C(=O)N[C@@H](Cc2ccccc2)C[C@H](O)[C@H](Cc2ccccc2)NC(=O)OCc2cncs2)C(C)C)cs1	53.8% (inactive)	79.2%	1.03 (inactive)	3.56% (inactive)	9.91% (inactive)	0.89 (inactive)	0.723 (inactive)	7.7% (inactive)	5.1			
CC(=O)O[C@H]1C[C@@H]2CC[C@@H]3[C@H](CC[C@@]4(C)[C@H]3C[C@H]([N+]3(C)CCCCC3)[C@@H]4OC(C)=O)[C@@]2(C)C[C@@H]1N1CCCCC1	67.6% (inactive) and 50.8% (inactive)	76.1% and 73.5%	1 (inactive)	-0.22% (inactive)	5.91% (inactive)	1 (inactive)		-1.4% (inactive)	-1.2			
C#C[C@]1(O)CC[C@H]2[C@@H]3CCc4cc(OC)ccc4[C@H]3CC[C@@]21C	48% (inactive) and 32.2% (inactive)	96.9% and 76.9%	1 (inactive)	3.56% (inactive)	1.44% (inactive)	1 (inactive)		3.3% (inactive)	0.6			
O=C(O)CCNC(=O)c1ccc(N=Nc2ccc(O)c(C(=O)O)c2)cc1	105% (inactive) and 63.3% (inactive)	90.8% and 75.1%	0.93 (inactive)	-2.84% (inactive)	1.97% (inactive)	0.94 (inactive)		0.8% (inactive)	0.3			inactive
C[n+]1ccccc1/C=N/O	55.9% (inactive) and 86% (inactive) and 126% (inactive)	133% and 101% and 76.5%	1 (inactive)	-3.18% (inactive)	-0.48% (inactive)	0.96 (inactive)		-0.7% (inactive)	-0.6			
CCC(=O)O[C@]1(C(=O)SCF)[C@H](C)C[C@H]2[C@@H]3C[C@H](F)C4=CC(=O)C=C[C@]4(C)[C@@]3(F)[C@@H](O)C[C@@]21C	82.3% (inactive) and 83.8% (inactive)	68.2% and 100%	1 (inactive)	5.94% (inactive)	5.29% (inactive)	1.02 (inactive)		0.9% (inactive)	2.7			
CN(C)CC[C@@H](c1ccc(Cl)cc1)c1ccccn1	51.2% (inactive)	68.9%	0.95 (inactive)	-2.84% (inactive)	-2.76% (inactive)	0.91 (inactive)	0.0729 (inactive)	-1.2% (inactive)	0.3	-6% (inactive)	0.9 (inactive)	
CCOC(=O)O[C@]1(C(=O)OCCl)CC[C@H]2[C@@H]3CCC4=CC(=O)C=C[C@]4(C)[C@H]3[C@@H](O)C[C@@]21C	196% (inactive)	72.9%	1.04 (inactive)	-0.4% (inactive)	4.52% (inactive)	1.05 (inactive)		-1.2% (inactive)	-0.3			
CC1(C)O[C@@H]2C[C@H]3[C@@H]4C[C@H](F)C5=CC(=O)C=C[C@]5(C)[C@@]4(F)[C@@H](O)C[C@]3(C)[C@]2(C(=O)CO)O1	46.3% (inactive) and 25.1% (inactive)	96.3% and 68%	1 (inactive)	-1.36% (inactive)	0.29% (inactive)	0.97 (inactive)		-1.6% (inactive)	2			
C#C[C@]1(O)CC[C@H]2[C@@H]3CCc4cc(O)ccc4[C@H]3CC[C@@]21C	111% (inactive)	66.2%	0.98 (inactive)	1.98% (inactive)	-0.87% (inactive)	0.92 (inactive)		1.5% (inactive)	0.8			
